Reference: PubChem BioAssay AID777 (Sanford-Burnham Center for Chemical Genomics, 2007)
The whole screen tested about 96,000 compounds, of which about 19,000 (20%) were called active.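 Rule for the calls: active = blocking of liver enzyme CYP2C9 beyond about 50% at 5 µM (limit read from the data); inactive = the rest.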 Only a sample is shown.

molecular target: Cytochrome P450 2C9 (Homo sapiens) (UniProt P11712); assay: blockers of cytochrome P450 2C9 activity – biochemical, luminescence, ADME assay, primary screen (AID 777); details: CYP2C9 Supersomes, luciferin-H conversion, at 5 µM, stronger effect = higher value
Sequence (P11712 whole entry, looked up): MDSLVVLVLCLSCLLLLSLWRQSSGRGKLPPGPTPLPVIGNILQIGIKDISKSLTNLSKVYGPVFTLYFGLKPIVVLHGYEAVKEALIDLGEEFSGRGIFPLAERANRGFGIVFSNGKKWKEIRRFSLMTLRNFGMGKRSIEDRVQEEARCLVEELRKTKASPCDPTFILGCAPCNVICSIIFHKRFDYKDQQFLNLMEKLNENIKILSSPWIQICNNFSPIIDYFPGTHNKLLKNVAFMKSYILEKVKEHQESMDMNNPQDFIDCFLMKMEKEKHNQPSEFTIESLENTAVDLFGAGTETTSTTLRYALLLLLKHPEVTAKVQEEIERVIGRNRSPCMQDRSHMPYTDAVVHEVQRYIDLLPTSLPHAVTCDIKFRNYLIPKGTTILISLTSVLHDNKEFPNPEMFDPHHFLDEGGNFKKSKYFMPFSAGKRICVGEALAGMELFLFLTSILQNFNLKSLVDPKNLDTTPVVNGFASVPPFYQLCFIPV

inhibition, active:
C/C(=C\c1ccco1)C1Nc2cccc3cccc(c23)N1 55.5%, Cc1cc(S(=O)(=O)NC2CCCCC2)ccc1OCC(=O)NCc1cccnc1 81.1%, CC(=O)c1cccc(NC(=O)C2CCCN2S(=O)(=O)c2cccc3nsnc23)c1 (configuration not stated) 92.8%, N#Cc1c2c(c(N3CCN(CCO)CC3)n3c1nc1ccccc13)CCCC2 58.2%, O=C(CSc1ccc(/C=N/NC(=O)c2cccc(F)c2)o1)Nc1ccccc1 80.3%, CCOC(=O)CSc1nc2c(c(=O)n(C)c(=O)n2C)n1Cc1ccccc1F 60.5%, Cn1c(NN)nc2sc3c(c2c1=O)CCC3 68.1%, O=C(CSc1nnc(-c2ccc(NS(=O)(=O)c3ccccc3)cc2)o1)NCC1CCCO1 (configuration not stated) 92.2%, Nc1nc(C23CC4CC(CC(C4)C2)C3)cs1 73.6%, Cc1ccc(-c2csc(N(Cc3ccco3)C(=O)c3cccs3)n2)cc1 91.6%, COc1ccc(N(CC(=O)N/N=C/c2cccc3c2OCCO3)S(=O)(=O)c2ccc(NC(C)=O)cc2)cc1 76.1%, CCCCc1cc(=O)oc2cc(C)cc(OCc3nn[nH]n3)c12 67.5%, Cc1ccc2nc(/C(C#N)=C\c3ccc(OC(=O)c4cccs4)cc3)[nH]c2c1 81.3%, O=C(Nc1ccccc1-c1nnn(CC(=O)N2CCN(c3ccccc3)CC2)n1)c1cccs1 80.1%, CCOC(=O)c1cc2sccc2n1Cc1ccc(C#N)cc1 96.7%, COc1ccccc1N1CCN(C(=O)c2c(-c3c(Cl)cccc3Cl)noc2C)CC1 88%, Clc1ccc(COn2c(-c3ccc(Cl)cc3Cl)nc3ncccc32)cc1 97.1%, CCOC(=O)c1c(C)[nH]c(C(=O)COc2ccc3c(c2)OCO3)c1C 93%, COc1ccc(C2CC(c3ccc(C)cc3)Nc3ncnn32)cc1 (configuration not stated) 65.4%

inhibition, inactive:
Nc1nnnn1/N=C/c1cccs1 -2%, O=C(O)CCC(=O)N(Cc1ccco1)c1nc(-c2ccccc2)cs1 5.2%, CC(Oc1ccc(Cl)cc1Cl)C(=O)/C=C/N(C)C (configuration not stated) 23%, COc1ccc(Nc2cc(=O)oc3ccccc23)cc1 -27.6%, Cc1ccc(Cc2cnc(NC(=O)/C(C#N)=C/c3ccc(-c4cccc([N+](=O)[O-])c4)o3)s2)cc1 25.6%, COC(=O)C(CC(=O)Nc1cc(C)ccc1C)Nc1ccccc1OC (configuration not stated) 7.7%, O=C1CSC(=O)N1CCOCCN1C(=O)CSC1=O 7.2%, Cn1nc(-c2ccccc2)c(CSc2cccc(Cl)c2)c1Cl 44.7%, Brc1ccc(/C=N/N2CCN(C3c4ccccc4-c4ccccc43)CC2)s1 25.4%, Cc1cc(=O)cc(C)[nH]1 -13.9%, CCC1SC2=NCCN2C1(O)c1ccc(Cl)cc1 (configuration not stated) 30.8%, COCCNC(=O)C(c1ccc(C)o1)N(Cc1ccccc1)C(=O)Cn1nnc2ccccc21 (configuration not stated) 16.2%, N/C(=N\OC(=O)CCC1CCCCC1)c1ccccn1 0.9%, Cc1ccc(Nc2nc(-c3sc(NC(=O)c4ccccc4)nc3C)cs2)cc1 3.8%, O=c1c2[nH]c3ccc(Cl)cc3c2ncn1Cc1ccccn1 17.6%, Nc1nnc(C2CCCC2)s1 7.5%, Clc1ccc(CSc2nnc([C@@H]3CCCN3)o2)cc1 31.8%, Oc1ccc(CNc2ccccc2O)cc1 22.4%, O=C(CN1CCN(C(=O)c2cccc(F)c2)CC1)Nc1ccccc1F 27.5%, CN(CC(=O)NC1CCCCC1)S(=O)(=O)c1cccc2cccnc12 -46%, CCC(C)(NC(=O)c1ccccn1)C(=O)NC1CCCCC1 (configuration not stated) 12.3%, O=C(CCCN1C(=O)c2cccc3cccc(c23)C1=O)N1CCN(Cc2ccc3c(c2)OCO3)CC1 -138%, Cc1cc(NC(=O)CN2CCCC(C)C2)n(-c2nc3ccccc3s2)n1 (configuration not stated) 22.2%, Cc1ccc2c(C(=O)CN3CCCC3)c(C)[nH]c2c1 49.7%, COc1ccc2oc(=O)c(C(=O)N3CCN(c4ccccc4F)CC3)cc2c1 28.7%, CC(C)N(C(=O)Cn1c(SCC(=O)N2CCN(c3ccccc3)CC2)nc2ccccc21)C(C)C 14.3%, CC(C)c1ccc(/C=C/C(=O)NNC(=O)c2cccnc2)cc1 6.3%, C=CCNc1nnc(SCC(=O)N2CCCCC2)c2ccccc12 -25.8%, O=C(CN1CCOCC1)Nc1ccc(NC(=O)CN2CCOCC2)c(Cl)c1 -1.8%, CCOc1ccc(OCC)c(NC(=O)CN(C)S(=O)(=O)c2cccc3nsnc23)c1 -23.4%, O=C(Nc1ccc(Br)c2cccnc12)c1ccc(Cn2cc([N+](=O)[O-])cn2)o1 -72.9%, COc1cccc(C2/C(=C(/O)c3ccncc3)C(=O)C(=O)N2CCCN(C)C)c1 (configuration not stated) -17.5%, Cc1ccc(Nc2nc(C)cc(C)c2C(N)=O)cc1 6.2%, CC(=O)N1CC2(C)CN(C(C)=O)CC(C)(C1)C2=O -0.1%, COCCn1c(=O)[nH]c2cc(C(=O)NCc3cccnc3)ccc2c1=O -1.7%, COc1ccccc1OCCC(=O)OCC(=O)NC(=O)NC(C)(C)C 2.5%, CCOC(=O)c1ccccc1NC(=O)CC1Nc2ccccc2NC1=O (configuration not stated) 29.5%, CC(=O)Nc1ccc(S(=O)(=O)N2CCN(C3CCCCCCC3)CC2)cc1 40.3%, Cc1cc(C)n2nc(C(=O)NC(C)(C)C)nc2n1 -10.2%, COc1cccc(-c2nnc(N(C)C(=O)c3ccno3)s2)c1 2.4%, CCC(=O)Nc1ccccc1C(=O)N1CCN(Cc2ccccc2)CC1 15.3%, O=C(/C=C\NCC(=O)c1ccccc1)c1ccccc1 12.9%, Cn1c(=O)oc2cc(S(=O)(=O)N3CCC(C(=O)Nc4ccc(OC(F)(F)F)cc4)CC3)ccc21 -62.7%, CCSc1nc(C)nc2c1oc1ccccc12 18.9%, Cc1ccc(C)c(NC(=O)C2CCCN2C(=O)OC(C)(C)C)c1 (configuration not stated) -1.5%, O=C(C1CC1)N1CCN=C1SCc1ccc(Cl)cc1 21.3%, Cc1nc(-c2ccc(NC(=O)c3cccs3)cc2)cs1 20.2%, O=C(Nc1cc(C(F)(F)F)ccc1Cl)c1cc2nc3c(c(C(F)(F)F)n2n1)CCCC3 -42.8%, CCOC(=O)c1c(N)sc(C(C)=O)c1C 25.8%, Cc1cccc(C(=O)NCCCN2CCCC2=O)c1 -4%, CCNC(=O)CN(c1ccc(C)cc1)S(=O)(=O)c1ccc(SC)cc1 26.9%, COc1ccc(-n2c(SCC(=O)Nc3ccc4c(c3)OCO4)nnc2C(C)N2CCCCC2)cc1 (configuration not stated) 20.2%, COc1cccc(N2CCN(C(=O)C3CCCN(S(=O)(=O)c4cnc[nH]4)C3)CC2)c1 (configuration not stated) 36.6%, CC1(C)CC(=O)C=C(NC2CC(C)(C)NC(C)(C)C2)C1 9.6%, CC1OC2C(OC1C)N(S(C)(=O)=O)CCN2S(C)(=O)=O (configuration not stated) -6.8%, O=S(=O)(CCc1nc2ccccc2o1)c1ccc(Cl)cc1 -2.3%, O=C(O)CC(c1ccccc1)n1cnnn1 (configuration not stated) -7.7%, O=C(Nc1nnc(SCc2c(Cl)cccc2Cl)s1)C1CCCO1 (configuration not stated) -65.7%, O=[N+]([O-])c1cccc(-c2nnc3c4ccccc4c4ccccc4n23)c1 11.9%, CCCCCNC(=O)Cc1ccc(OC)cc1 14.9%, CCCOC(=O)C1=C(C)NC2=C(C(=O)C(C(=O)OC)C(C)C2)C1c1ccc(N(C)C)cc1 (configuration not stated) 18.1%, COCCNC(=O)Cn1cc2c(n1)CCCCC2 1.8%, O=C(Cn1ccc([N+](=O)[O-])n1)NCc1cccs1 -1.6%, O=C(NC1(C(F)(F)F)N=C2SCCN2C1=O)c1ccco1 (configuration not stated) -10%, Cc1cccc(NC(=O)CSc2nnc(NC(=O)CN3CCOCC3)s2)c1 10.9%, CC(C)(C)c1cc2cccnc2n1Cc1ccccc1 0.7%, CCCCNC(=O)C1CCCN(S(=O)(=O)c2ccc(S(=O)(=O)NCC(C)C)cc2)C1 (configuration not stated) 46%, O=C1c2cccc3cccc(c23)N1CN1CCN(c2ccccn2)CC1 -43%, CCCN1C(=O)C(NS(=O)(=O)c2ccc(N)cc2)(C(F)(F)F)C(C(=O)OC)=C1C (configuration not stated) -3.4%, CC(C)C[C@@H](N)c1nnc(SCC(=O)c2ccc(Cl)cc2)o1 49.8%, COc1ccc(N(CC(=O)NC(C)(C)C)C(=O)c2ccco2)cc1 9.6%, COc1ccc(NC(=O)Nc2cccc3cccnc23)cc1 -39.1%, CCn1cc(C(=O)NCc2ccc(OC)cc2OC)c(=O)c2ccc(C)nc21 15.3%, COCCCN1C(=O)C(=O)/C(=C(/O)c2ccc3c(c2)CC(C)O3)C1c1cccnc1 (configuration not stated) -1%, Cc1cc(C(=O)Nc2c(C)nn(Cc3ccccc3)c2C)on1 22.4%, O=C(NC1CC1)c1ccc2c(c1)NC(=O)c1ccccc1S2 11.1%, O=C(CCCN1C(=O)CSc2ncccc21)N1CCN(c2cccc(C(F)(F)F)c2)CC1 31.1%, CCCCCN1CC(O)=C(c2ccccc2)C1=N -11.3%
